Source: PubChem BioAssay (National Center for Advancing Translational Sciences (NCATS))
pAkt inh = HTS Assay for Inhibitors of Akt Phophorylation: Primary Screen. activity change, % for hits at 50 µM. Neuro2A IGF-stimulated pAkt S473 HTRF, 20 min; active compounds read low. AID 651550, 2012. 360,000 tested, 0.32% active; in the data active = activity change below about -80%; inconclusive = mostly about -51% to -80%; note: % is set by controls: 0 for no effect and ±100 for the full control effect
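Neuro2A cells (4,500/well, DMEM with 0.5% FBS) were treated with compound at a single 50 µM final concentration, stimulated with 6 nM IGF for 20 min at 37 °C, and lysed. Phospho-Akt Ser473 was read by HTRF as 665/615 ratio ×10^4.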
PI4K2A inh = qHTS for small molecular inhibitors of PI4K2A. purified PI4K2A, ADP-Glo luminescence, 1 h; active compounds read low. 420,000 tested, 0.13% active. activity change, negative = inhibition, % at 76.9 µM. Phosphatidylinositol 4-kinase type 2-alpha (Homo sapiens), Q9BTU6; in the data active = activity change below about -50%; inconclusive = mostly about -30% to -49%;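 note: -100% = wells without enzyme as full effect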
Target sequence (Q9BTU6 whole entry, looked up): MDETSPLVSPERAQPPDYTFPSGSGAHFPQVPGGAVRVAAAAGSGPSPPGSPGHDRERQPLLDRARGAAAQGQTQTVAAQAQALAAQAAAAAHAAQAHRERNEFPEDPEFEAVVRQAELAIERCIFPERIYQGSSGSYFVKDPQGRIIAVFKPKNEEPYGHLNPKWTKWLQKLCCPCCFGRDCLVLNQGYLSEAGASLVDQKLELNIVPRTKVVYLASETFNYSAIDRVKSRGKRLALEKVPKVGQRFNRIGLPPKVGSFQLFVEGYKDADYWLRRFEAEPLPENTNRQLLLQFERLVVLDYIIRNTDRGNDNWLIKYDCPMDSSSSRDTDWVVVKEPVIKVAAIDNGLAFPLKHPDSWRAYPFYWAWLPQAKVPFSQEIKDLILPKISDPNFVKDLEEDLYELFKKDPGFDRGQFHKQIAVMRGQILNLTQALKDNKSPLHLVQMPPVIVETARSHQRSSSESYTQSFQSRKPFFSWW
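In this quantitative HTS, ADP production by PI4K2A was quantified luminescently after 1 h at ambient temperature; 100 microM adenosine served as plate-quality control.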
DRD3 agonist = qHTS of D3 Dopamine Receptor Agonist: qHTS; D(3) dopamine receptor (Homo sapiens), P35462; D3R DiscoveRx beta-arrestin cells, luminescence, 90 min; max activation, %; 410,000 tested, 0.58% active; AID 652048, 2013; in the data active = max activation above about 30%; note: 0% is about no effect
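Cells at 1500/well, incubated overnight, then treated with pinned compounds (dopamine as control) for 90 min at 37 degrees C. DiscoveRx reagent added for 30 - 60 minutes at room temperature; luminescence read.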
D3 antag = qHTS of D3 Dopamine Receptor Antagonist: qHTS; D3R cells, DiscoveRx beta-arrestin luminescence, antagonist mode; active compounds read low; 360,000 tested, 2.5% active; max response, negative = inhibition, %; AID 652054, 2013; in the data active = max response below about -50%; inconclusive = no clear call, values can overlap the other calls; note: % is set by controls: 0 for no effect and ±100 for the full control effect
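Cells plated overnight at 1500 cells/well, then exposed to library compounds with dopamine controls for 90 minutes at 37 degrees C. DiscoveRx reagent added for 30–60 minutes at room temperature; luminescence read, quantitative HTS format.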
LDHA inh = qHTS assay for inhibitors of human lactate dehydrogenase; purified LDHA, NADH/diaphorase-resazurin fluorescence; active compounds read low; activity change, % (values are at about 110 or 230 µM); 480,000 tested, 0.15% active; in the data active = activity change below about -30%; inconclusive = mostly about -25% to -30%;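 note: plate controls were DMSO wells for no effect and wells without enzyme for full effect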
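Human LDH5 (2 nM) was incubated with 0.06 mM NADH and 0.2 mM pyruvate for 5 min at room temperature in Tris pH 7.4. Remaining NADH was coupled through diaphorase/resazurin, and resorufin fluorescence was read at 0 and 20 min.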
RGS4 inh = Inhibitors of Regulator of G Protein Signaling (RGS) 4: qHTS | Regulator of G-protein signaling 4 (Homo sapiens), P49798 | Transcreener GDP fluorescence polarization, RGS4-accelerated GTP hydrolysis | Potency, µM (series often up to 114 µM), for the others: at the highest dose activity change, negative = inhibition, actives largely listed as inhibitors | 390,000 tested, 0.039% active; active = well fitted inhibition curve with a large enough effect; inconclusive = small, poorly fitted or top-dose-only effect; inactive = no such curve, though single readings can be large or run the other way; note: potency is the fitted concentration of half-maximal effect; % is set by controls: 0 for no effect and ±100 for the full control effect; nearly all actives have a fitted effect of over 75% in size
Target sequence (P49798 whole entry, looked up): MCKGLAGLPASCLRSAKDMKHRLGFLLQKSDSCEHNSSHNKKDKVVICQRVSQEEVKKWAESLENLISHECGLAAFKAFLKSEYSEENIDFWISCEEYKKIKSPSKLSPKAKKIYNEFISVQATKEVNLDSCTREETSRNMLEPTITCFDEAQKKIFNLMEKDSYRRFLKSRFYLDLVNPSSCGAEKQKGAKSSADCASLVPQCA
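MLSMR compounds (23 nl, pin-transferred) preincubated 10 min at room temperature with a 500nM (2x) first reagent, then RGS4 at 900nM (2x) plus Transcreener GDP mix added; fluorescence polarization (620/688 nm) read before and after 90 min at 30 °C.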
* hit, by the source's call; i = inactive; ? = inconclusive; . = no result shown; [ ] = remark or other dose. Compounds with a hit are over-represented: about 2.8% of the library has one in this group of screens.

SMILES | pAkt inh | PI4K2A inh | DRD3 agonist | D3 antag | LDHA inh | RGS4 inh
CC(C)Cc1ccc(C(C)NC(=O)c2ccc(CS(C)(=O)=O)cc2)cc1 (stereo not drawn) | . | . | . | . | 2 | .
Cc1nc(SCc2ccc(F)cc2Cl)sc1CC(N)=O | . | . | . | . | 2 | .
COc1cc(SC)ccc1C(=O)NCCOc1c(C)cc(C)cc1C | i | 8 | -3 | -83* | 2 | -8%
O=c1cc(-c2ccccc2)c2ccc(OC/C=C/c3ccccc3)cc2o1 | . | . | . | . | -2 | .
Nc1c(C(=O)NCC2CCCO2)sc2nc3c(c(-c4ccco4)c12)CC/C3=C\c1ccco1 (stereo not drawn) | i | -76* | -4 | -4 | 13 | -125%
CCN(CCCn1c(=S)[nH]c2ncccc2c1=O)c1ccccc1 | i | -1 | -9 | 8 | -6 | -32%
Cc1ccc2c(c1)C1(C(=O)N2)C(C#N)=C(N)N(c2ccc(C(F)(F)F)cc2)C2=C1C(=O)CCC2 (stereo not drawn) | . | . | . | . | 2 | .
COc1ccc(C(=O)/C=C/c2ccc(O)cc2)c(O)c1CC=C(C)C | i | -7 | 13 | -67* | -8 | 15%
Cc1nn(-c2ccc(F)cc2)c2nc(C3CC3)c(Cl)c(C(=O)O)c12 | . | . | . | . | 4 | .
CC(=O)c1ccc(NC(=O)c2ccc3nc(-c4ccco4)c(-c4ccco4)nc3c2)cc1 | i | -56* | -3 | 1 | 6 | ?
CNC(=S)N/N=C/c1ccc(C(C)C)cc1 | i | 6 | 2 | -59* | -1 | -30%[11.4 µM]
CC1CC(C)CN(CCCCOc2ccc([N+](=O)[O-])cc2)C1 (stereo not drawn) | i | 11 | -12 | -82* | -11 | 30%
Cn1c(CN2CCCCC2)c(C#N)c2ccccc21 | i | 5 | -65 | -78* | -5 | 13%
COc1cc(Cl)ccc1OC1(C)CCN(Cc2ccc(SC)cc2)C1 (stereo not drawn) | i | -2 | -16 | -70* | -4 | .
CCCCn1c(=O)n(CC(C#N)CCC#N)c(=O)c2c1nc(CO)n2CCC (stereo not drawn) | . | . | . | . | 1 | .
Cc1cc2nc(SCC(=O)N(C)C)c3c(c2cc1C)CCCC3 | i | 1 | -1 | -50* | 1 | 4%
Cc1nc(NCCc2ccc(O)cc2)c2nnn(Cc3ccccc3)c2n1 | i | 2 | -14 | -82* | -7 | -6%
Cc1ccc(NC(=O)C(C#N)=C2CCC(C)CC2)cc1 (stereo not drawn) | . | . | . | . | -1 | .
CCCCn1nnnc1C(c1ccccc1)N1CCN(C/C=C/c2ccccc2)CC1 (stereo not drawn) | i | -2 | -15 | -71* | -1 | .
COc1ccc(OC)c(NC(=O)c2ncoc2-c2ccc(C)o2)c1 | . | . | . | . | 9 | .
CC1=CC(=O)C=CC1=Nc1ccc(N(C)C)cc1 | i | ? | -11 | -51* | 27 | .
COCCn1c(SCCN2CCCCC2)nc2ccccc2c1=O | i | 3 | -6 | -65* | ? | 4%
COc1ccc(-c2nc3c(s2)CN(C(C(=O)O)c2c[nH]c4ccc(Br)cc24)CC3)cc1 (stereo not drawn) | . | . | . | . | -1 | .
O=C(CSc1ccccn1)Nc1ccc(NC(=O)CSc2ccccn2)cc1 | i | -6 | 5 | 5 | 8 | 18%
O=S(=O)(NCCc1ccc(-n2cccn2)cc1)c1ccc(F)cc1 | . | . | . | . | 11 | .
SMILES | pAkt inh | PI4K2A inh | DRD3 agonist | D3 antag | LDHA inh | RGS4 inh
CCC(=NCc1ccccc1)c1c(C(F)(F)F)[nH]n(-c2nc3ccccc3s2)c1=O | . | 2 | -10 | -60* | 0 | -17%
Cc1ccccc1NC(=O)CSc1nc(N)c(C#N)c(-c2cccs2)c1C#N | -101%* | -5 | -9 | 55 | -6 | -8%
O=C(Nc1nccs1)c1cc(-c2ccccc2)nc2ccccc12 | i | 0 | 44* | 16 | -5 | 12%
COc1ccc(S(=O)(=O)N2CCCCC2)cc1NC(=O)c1nn(CC(C)C)c(=O)c2ccccc12 | . | . | . | . | 3 | .
CCc1nc2ccccc2c(C(=O)OCC(=O)Nc2cccc(S(=O)(=O)NC3=NCCCCC3)c2)c1C | i | 3 | 45* | 92 | -5 | -35%
O=c1c2cccnc2[nH]c(=S)n1CCCN1CCN(c2ccccc2F)CC1 | i | 5 | 7 | -55* | -10 | 6%
CC1(C)Cc2nc3sc4c(=O)n(Cc5ccccc5)cnc4c3cc2CS1 | i | -3 | 1 | -66* | -7 | 9%
COc1ccc(C(=O)N/N=C(\c2ccccc2)c2ccccn2)cc1 | i | -2 | -13 | -56* | -8 | 6%
CCOc1ccc(N/C(C)=C/C(=O)c2ccc3c(c2)OCCO3)cc1 | i | -2 | 33* | 12 | 5 | 8%
O=C(NS(=O)(=O)NC(=O)c1ccccc1)c1ccccc1 | . | . | . | . | 1 | .
OC(CN1C2=NCCN2c2ccccc21)c1ccc2c(c1)OCO2 (stereo not drawn) | -118%* | 3 | -3 | 0 | -2 | -13%
CSc1ccc(/C=C2\C(=O)Oc3ccccc32)cc1 | . | . | . | . | 8 | .
O=c1c(CN2CCN(c3ccccn3)CC2)coc2ccccc12 | i | 0 | 8 | -21 | -21 | 2%
CCOc1ccc2nc(NC(=O)c3ccco3)sc2c1 | i | -9 | 1 | 5 | 0 | 2%
O=C(NCCc1ccc(O)c(O)c1)C1COc2ccccc2O1 (stereo not drawn) | i | -3 | 92* | 13 | 5 | -6%
OCC[C@H]1C[C@@H](O)[C@H](O)[C@]2(Cc3ccccc3CCO2)O1 | i | -1 | 31* | -9 | -7 | 8%
COc1ccc(OCCN2CCC(C(=O)NC(c3ccc(Cl)cc3)c3cnccn3)CC2)cc1 (stereo not drawn) | i | -9 | -13 | ? | -6 | .
O=C(NC1CCCCC1)C(CCc1ccccc1)N1CCc2ccccc2C1 (stereo not drawn) | i | -3 | -14 | -59* | -2 | .
O=C(Nc1cccc2cccnc12)OCc1ccccc1 | . | . | . | . | 11 | 22%
